Rab9 prom act: Rab9 promoter activation. actives 2.8% (n = 320,000). Potency, µM (titrated, usually from 9.22 µM), for inactives: at the highest dose activation, negative = inhibition, most hits filed as activators. AID 485297. Huh7 Rab9 promoter-luciferase reporter, luminescence, 24 h; further: % of control where 0% means no effect; nearly all actives have a fitted effect of over 60% in size
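Steps: seed 1500 Huh7 Rab9-luc cells per well, rest 2 h at 37 °C; add compound in DMSO; incubate 24 h; add luciferase reagent, 10 min ambient; read luminescence.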
NPC1 promoter act: activators of NPC1 promoter; Huh7 NPC1 promoter luciferase reporter, 24 h; Potency, µM (highest dose often 9.22 µM), for inactives: at the highest dose activation, most hits filed as activators; actives 2.4% (n = 320,000); further: % of control where 0% means no effect; nearly all actives have a fitted effect of over 60% in size
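Luciferase expression driven by the NPC1 promoter was measured in stably transfected Huh7 cells after a 24 h compound incubation, using a luciferase reagent and a luminescence read.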
SMN2 splice up: increases expression of the SMN2 splice variant | AID 1458 | actives 2.8% (n = 210,000) | Potency, µM (top dose mostly 46.1 µM), inactives show at the highest dose activity change, positive = activation, hits mostly activators | HEK293 SMN2-luciferase splicing reporter, luminescence, 30-36 h; further: % of control where 0% means no effect; nearly all actives have a fitted effect of over 55% in size
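HEK293 cells carry an SMN2 […]–luciferase reporter in which exon 7 inclusion puts luciferase in frame. Cells were plated 10-12 h before compound addition, then incubated 30-36 h at 37C. ONE-Glo luminescence was read; sodium butyrate at 4.5 mM final served as control.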
ELG1 genotoxic: induces genotoxicity in HEK293T cells with luciferase-tagged ELG1; actives 1.3% (n = 330,000); Potency, µM (highest dose often 46 µM), for inactives: top-dose activity change, positive = activation, most hits filed as activators; HEK293T ELG1-luciferase reporter, luminescence, 16 h; further: % of control where 0% means no effect; nearly all actives have a fitted effect of over 60% in size
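Genotoxicity was scored as increased ELG1-luciferase reporter signal, measured by ONE-Glo luminescence (30 min, room temperature). Compound or vehicle exposure of the HEK293T reporter cells lasted 16 hr at 37°C.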
Luc counter: blocks Kinase-Glo luciferase, a counter-screen artifact | actives 0.28% (n = 200,000) | Q27757 | Potency, µM (series often up to 38.3 µM), inactives show at the top dose activity change, negative = inhibition, usual class: inhibitors | AID 1379 | Kinase-Glo luciferase, ATP luminescence, 8 min; further: on the % scale 0 is the no-effect control and ±100 the full control effect; nearly all actives have a fitted effect of over 60% in size
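Luminescence was the read-out, taken after 8-minute incubation at ambient temperature. Luciferase turned over luciferin with 10 uM ATP in imidazole pH 7.2 buffer containing KCl, MgCl2, Tween 20 and BSA.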
FLuc modulator: firefly luciferase modulation, counter-screen for miR-21 project; actives 6.9% (n = 360,000); AID 588342; purified FLuc, Km substrates, luminescence inhibition; P08659; Potency, µM (series often up to 57.5 µM), for inactives: top-dose activity change, negative = inhibition, usual class: inhibitors;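 further: plate controls were vehicle for no effect and reference inhibitor for full effect; nearly all actives have a fitted effect of over 55% in size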
Target sequence (P08659 whole entry, looked up): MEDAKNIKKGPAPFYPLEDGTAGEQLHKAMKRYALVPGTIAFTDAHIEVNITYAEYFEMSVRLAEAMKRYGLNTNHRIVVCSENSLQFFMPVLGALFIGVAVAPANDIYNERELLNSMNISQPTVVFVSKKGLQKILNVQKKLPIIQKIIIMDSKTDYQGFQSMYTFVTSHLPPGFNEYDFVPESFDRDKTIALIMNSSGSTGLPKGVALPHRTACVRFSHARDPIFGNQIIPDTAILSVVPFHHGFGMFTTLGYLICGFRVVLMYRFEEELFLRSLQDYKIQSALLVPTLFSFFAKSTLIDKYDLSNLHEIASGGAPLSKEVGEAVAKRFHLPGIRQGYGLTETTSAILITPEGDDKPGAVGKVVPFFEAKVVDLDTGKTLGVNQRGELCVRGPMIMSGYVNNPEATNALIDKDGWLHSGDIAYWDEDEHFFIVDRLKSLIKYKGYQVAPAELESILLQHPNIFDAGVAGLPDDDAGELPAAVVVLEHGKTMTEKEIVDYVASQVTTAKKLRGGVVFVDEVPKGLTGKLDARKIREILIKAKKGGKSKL
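Purified P. pyralis luciferase, 10 nM final, with Km-level 10 uM D-luciferin and 10 uM ATP in 50 mM Tris acetate pH 7.5, 10 mM Mg acetate, 0.01% Tween-20, 0.05% BSA; 6-point qHTS titration about 60 µM downward; luminescence read.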
* marks the source's active call; other numbers are inactive results; ? = inconclusive; nt = no result given; [ ] = remark or other dose. This is a sample that favours compounds with a hit; in the whole collection about 7.4% have one here. The call rests on the fitted dose curve; in most records, active means well fitted curve in the direction sought with a large enough effect; inconclusive means small, poorly fitted or top-dose-only effect, or another doubt; inactive means no such curve, though single readings can be large; an effect the other way counts as inactive or inconclusive. Potency means the concentration at half of the fitted maximal effect.

SMILES	Rab9 prom act	NPC1 promoter act	SMN2 splice up	ELG1 genotoxic	Luc counter	FLuc modulator
CC(/C=N/NC(=O)c1nnn(-c2nonc2N)c1C(C)C)=C\c1ccco1	8.2%	-2.8%	nt	1.4%[9.26 µM]	nt	5.36µM*
COc1ccc(-c2noc(CSc3nnc(C)n3-c3ccc(F)cc3)n2)cc1	nt	nt	-9.7%	nt	nt	-16.5%
CCCc1ccc(OCC(=O)Nc2sc3c(c2C(=O)OCC)CCC(C(C)(C)C)C3)cc1 (stereo unspecified)	nt	nt	5.5%	nt	nt	-5.4%
Cc1ccc(C)c(CN2C(=O)c3ccccc3S(=O)c3ccc(C(=O)N4CCN(c5ccccc5F)CC4)cc32)c1 (stereo unspecified)	nt	nt	0.631µM*	nt	nt	-2.0%
COc1ccc(N2CCN(CCCn3c(=S)[nH]c4ncccc4c3=O)CC2)cc1	-1.1%	8.7%	?	3.4%	2.4%	0.3%
COc1cccc(C2Nc3ccccc3C(=O)N2c2ccc(F)cc2)c1O (stereo unspecified)	?	?	nt	?	nt	-10.3%
COc1cc(CCN2C(=O)c3cccc4cccc(c34)C2=O)c(S(=O)(=O)N2CCCCCC2)cc1OC	-3.9%	3.1%	-4.1%	-11.1%	3.5%	?
COc1ccccc1/C=C1\S/C(=N/NC(=O)c2cccc(Br)c2)NC1=O	-3.1%	-1.2%	-18.5%	-12.6%	-1.3%	9.53µM*
COc1cc(/C=C2\SC(=S)N(NC(=O)c3cccnc3)C2=O)ccc1O	-1.4%	-1.3%	nt	-2.0%	nt	16.9µM*
CN(C)c1ccc(NC(=O)c2ccc([N+](=O)[O-])cc2Cl)cc1	3.16µM*	2.51µM*	10µM*	?	-2.2%	4.26µM*
COc1ccc(-c2nnc(Nc3nc4c(OC)cccc4s3)o2)cc1	-8.9%	6.6%	1.0%	?	-1.6%	5.36µM*
CCOc1ccc(CCNC(=O)c2cccc(-n3c(C)nc4cccnc43)c2C)cc1	nt	nt	nt	nt	nt	-0.7%
COc1ccc(-c2ccc(CCC(=O)O)n2CC(=O)Nc2cccc(C(F)(F)F)c2)cc1	nt	nt	0.1%	nt	nt	?
Cc1nc(NCCOc2ccccc2)sc1C(=O)Nc1ccccc1	?	2.82µM*	nt	27.5%	nt	?
COc1ccccc1-c1cc(-c2ccc(C)cc2)nc(SCc2nnc(-c3ccccc3)o2)c1C#N	-10.4%	-0.5%	-19.5%	-0.9%	-0.1%	-1.2%
c1ccc(-n2nc3c(ccc4cnnc43)[nH]2)cc1	1.78µM*	2.51µM*	?	?	-14.6%	7.57µM*
NC(=O)c1ccsc1NC(=O)c1coc2ccccc2c1=O	2µM*	?	11.2µM*	7.3µM*	-12.1%	2.39µM*
COc1cc(O)c2c(=O)c(-c3ccc(O[C@@H]4O[C@H](CO)[C@@H](O)[C@H](O)[C@H]4O)cc3)coc2c1	3.98µM*	1.58µM*	nt	?	nt	16.9µM*
O=C(CCSc1nnnn1-c1ccccc1)N1CCOCC1	11.7%	11.4%	29.7%	10.9%	2.6%	-3.8%
CN(N=Nc1ccc([N+](=O)[O-])cc1)c1ccccc1	?	3.98µM*	20µM*	?	0.4%	5.36µM*
CC(C)CN1CC2(CCN(C(=O)c3csnn3)CC2)C1	nt	nt	1.0%	nt	-0.6%	nt
CCC(=O)NNc1ncnc2c1cnn2-c1ccc(C)c(Cl)c1	nt	nt	nt	nt	nt	21.3µM*
O=C(NNC(=S)Nc1ccccc1Cl)c1ccccc1	1.58µM*	2.51µM*	nt	?	nt	13.5µM*
CC1=CC(C)(C)Nc2ccc(OC(=O)c3ccco3)cc21	16.6%	-2.6%	-15.7%	22.7%	-5.1%	21.3µM*
Cc1ccc(-n2nc(CO)c(C(=O)NC(C)c3ccccc3)n2)cc1C (stereo unspecified)	nt	nt	-12.3%	nt	nt	-9.9%
SMILES	Rab9 prom act	NPC1 promoter act	SMN2 splice up	ELG1 genotoxic	Luc counter	FLuc modulator
Cc1ccc(N(CC(=O)NCCc2ccccc2)S(=O)(=O)N(C)C)cc1	nt	nt	0.3%	nt	nt	1.9%
Cc1ccc2cc(/C=N/NC(=O)[C@H](C)NC(=O)OC(C)(C)C)c(Cl)nc2c1	0.1%	-2.1%	13.9%	-3.4%	-1.0%	-1.7%
COc1ccc(S(=O)(=O)Nc2cccc(-c3ccc(N4CCCCCC4)nn3)c2)c(OC)c1	?	?	nt	?	nt	8.49µM*
COc1ccc(/C=N/NC(=O)c2nn(-c3ccccc3)c(=O)c3c(N)scc23)cc1	4.2%	-3.0%	5.0%	-0.3%	-0.5%	9.53µM*
COc1ccc(CC2(CO)CCN(Cc3cccnc3)CC2)cc1	?	-1.2%	nt	5.5%	-3.1%	15.1µM*
COc1cccc(NC(=O)c2cccc(C(=O)Nc3cccc(OC)c3)n2)c1	-2.5%	-3.6%	nt	1.6%	nt	?
NNC(=O)c1cccc(COc2ccc(Br)cc2)c1	0.1µM*	0.316µM*	1µM*	?	-0.6%	10.7µM*
CCOc1ccc(NC(=O)c2cnsn2)cc1	0.562µM*	1.41µM*	?	1.46µM*	-3.5%	6.01µM*
COc1cc(C)c(S(=O)(=O)Nc2ccccc2F)cc1C	-1.7%	-1.1%	2.24µM*	-5.7%	-0.3%	2.7%
CCN(CC)S(=O)(=O)c1ccc(N2CCOCC2)c(NC(=O)COc2ccc(C#N)cc2)c1	-3.4%	-5.3%	nt	-7.0%	nt	15.1µM*
COc1ccccc1-c1cc(C(=O)Nc2cccnc2Cl)no1	-3.5%	-0.6%	nt	8.8%	nt	-1.4%
O=C(Nc1ccc(Cn2cccn2)cc1)c1ccc(COc2ccccc2Br)cc1	-5.3%	9.1%	-42.9%	-5.7%	-1.2%	16.9µM*
Cc1ccc(C)n1-c1nnc(N2CCC(C(=O)Nc3ccccc3Br)CC2)s1	nt	nt	-7.7%	nt	nt	3.3%
C=C(C(C)=O)C(O)c1ccc(C(F)(F)F)cc1 (stereo unspecified)	nt	nt	-0.4%	nt	2.0%	nt
Cc1nn(Cc2ccccc2)c(C)c1/C=N/NC(=O)c1ccccc1O	-8.3%	-8.4%	nt	2.4%	nt	7.57µM*
COc1ccc(-c2cn3nc(N4CCCC(C(=O)NCc5ccccc5OC)C4)sc3n2)cc1 (stereo unspecified)	nt	nt	nt	nt	nt	16.9µM*
CCCc1nc2oc(C(=O)c3ccccc3)c(N)c2c2c1COC(C)(C)C2	0.8%	-1.8%	-20.3%	11.2%	-2.5%	-1.4%
COc1ccc(NC(=O)c2cc(C(C)C)on2)c(OC)c1	3.55µM*	?	15.8µM*	14.6µM*	-1.9%	?
COc1ccccc1-c1cc(C(=O)Nc2cccnc2)no1	25.1%	?	26.7%	18.4µM*	-11.5%	6.75µM*
COc1ccccc1CC(=O)O/N=C(\N)c1ccccn1	21.4%	0.6%	nt	5.6%	nt	-17.4%
Cn1c(/C(C#N)=C(\O)c2cccc(F)c2)nc2ccccc21	11.5%	29.7%	nt	?	nt	-5.4%
COc1cc(OC)cc(C(=O)Nc2nnc(-c3cccnc3)o2)c1	-9.3%	-4.1%	11.9%	-3.8%	7.8%	-13.3%
CCOC(=O)c1cnc(SCC(=O)c2ccccc2)nc1N	1.58µM*	3.16µM*	12.6µM*	20.6µM*	-9.1%	2.13µM*
CC(C)(C)N(NC(=O)Nc1ccc(Cl)c(Cl)c1)C(=O)c1ccccc1	-1.7%	-0.2%	3.6%	1.4%	0.7%	-1.6%
